Experimental data published in the supplement of paper PMC6555819.

Key:
Test in all cases: PBM binding z-score (relative to random genomic background probes); higher = stronger binding; sequences stand for … in GC…GCGATTGACAGCGTAGAATGAAGG
[1] = test system: FXR:RXRa (NR concentration 270 nM, RXRa partner concentration 90 nM)
How it was run: (§1)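 Each nuclear receptor dimer, without ligand, was incubated for 1 h on custom Agilent 4×180K protein-binding microarrays. Binding was detected with antibodies against each partner (one per run), and scanned fluorescence was regression-normalized. The binding z-scores are referenced to random human genomic background probes.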

[2] = test system: LXRa:RXRa (NR concentration 270 nM, RXRa partner concentration 90 nM)
How it was run: as §1

[3] = test system: LXRa homodimer (NR concentration 270 nM)
How it was run: as §1

[4] = test system: LXRb:RXRa (NR concentration 270 nM, RXRa partner concentration 90 nM)
How it was run: as §1

[5] = test system: LXRb homodimer (NR concentration 270 nM)
How it was run: as §1

[6] = test system: PPARa:RXRa (NR concentration 270 nM, RXRa partner concentration 90 nM)
How it was run: as §1

[7] = test system: PPARg:RXRa (NR concentration 180 nM, RXRa partner concentration 90 nM)
How it was run: as §1

[8] = test system: PPARg:RXRa 270nM:90nM, anti-RXR (NR concentration 270 nM, RXRa partner concentration 90 nM)
How it was run: as §1

[9] = test system: PPARg:RXRa 30nM:10nM, anti-RXR (NR concentration 30 nM, RXRa partner concentration 10 nM)
How it was run: as §1

[10] = test system: PPARg:RXRa 90nM:30nM, anti-RXR (NR concentration 90 nM, RXRa partner concentration 30 nM)
How it was run: as §1

[11] = test system: PPARg:RXRa DBDmut IVT, anti-RXR (DBD mutation: RXRa K156A/R161A, NR concentration 270 nM, RXRa partner concentration 90 nM)
How it was run: as §1

[12] = test system: PPARg:RXRa IVT, anti-PPARg (NR concentration 270 nM, RXRa partner concentration 90 nM)
How it was run: as §1

[13] = test system: PPARg DBDmut:RXRa IVT, anti-PPARg (DBD mutation: PPARg1 K132A/R137A, NR concentration 270 nM, RXRa partner concentration 90 nM)
How it was run: as §1

[14] = test system: PPARg DBDmut IVT, anti-PPARg (DBD mutation: PPARg1 K132A/R137A, NR concentration 270 nM)
How it was run: as §1

[15] = test system: PPARg homodimer (NR concentration 180 nM)
How it was run: as §1

[16] = test system: PXR:RXRa (NR concentration 270 nM, RXRa partner concentration 90 nM)
How it was run: as §1

[17] = test system: PXR homodimer (NR concentration 270 nM)
How it was run: as §1

[18] = test system: RARa:RXR (NR concentration 270 nM, RXRa partner concentration 90 nM)
How it was run: as §1

[19] = test system: RARa homodimer (NR concentration 270 nM)
How it was run: as §1

[20] = test system: RARb:RXRa (NR concentration 270 nM, RXRa partner concentration 90 nM)
How it was run: as §1

| Sequence | PBM binding z-score [1] | PBM binding z-score [2] | PBM binding z-score [3] | PBM binding z-score [4] | PBM binding z-score [5] | PBM binding z-score [6] | PBM binding z-score [7] | PBM binding z-score [8] | PBM binding z-score [9] | PBM binding z-score [10] | PBM binding z-score [11] | PBM binding z-score [12] | PBM binding z-score [13] | PBM binding z-score [14] | PBM binding z-score [15] | PBM binding z-score [16] | PBM binding z-score [17] | PBM binding z-score [18] | PBM binding z-score [19] | PBM binding z-score [20] |
| --- | --- | --- | --- | --- | --- | --- | --- | --- | --- | --- | --- | --- | --- | --- | --- | --- | --- | --- | --- | --- |
| CCGACTGGGGCAAGGATACCATAACGCACAGCCA | -0.419 | -0.243 | -0.0407 | -0.588 | -1.01 | 0.158 | 1.6 | 1.16 | -0.149 | 0.515 | 2.53 | 2.44 | -1.12 | -0.391 | 0.238 | -0.678 | -0.593 | -0.387 | 0.23 | 0.558 |
| CCGAGTAGTTTATGGGGCATTCAGGCAACGGTGA | 0.0687 | -0.0173 | -0.197 | 0.53 | -0.0668 | 0.806 | 0.147 | 0.448 | -0.234 | 0.108 | 1.6 | 1.4 | -0.427 | -0.259 | 0.266 | -0.181 | -0.00127 | -0.101 | -0.193 | 0.282 |
| TCAAACAGGTGAAGGTAACTCAGGTACGCAGTCG | 1.02 | 1.85 | 0.0857 | 1.22 | -0.218 | 1.61 | 0.959 | 2.43 | 4.26 | 3.48 | 3.03 | 1.6 | 0.098 | 0.184 | 0.662 | 0.812 | 0.0874 | 1.19 | 0.552 | 1.26 |
| TCTTGTAGATCAAAGGCTAAGAAAGCCGAAGCCT | 0.284 | 0.0908 | -0.472 | -0.0772 | -0.625 | 1.68 | 3.24 | 4.87 | 4.4 | 5.12 | 1.65 | 1.23 | 0.137 | 0.157 | -0.136 | -0.183 | -0.625 | 0.0326 | -0.389 | 0.153 |
| AGAACGAGGGCACGCTGAGTTGATAGAAGAGTAG | 0.553 | 0.362 | -0.441 | 0.106 | -0.925 | 2.09 | 2.05 | 1.54 | 0.398 | 1.11 | 3.93 | 3.46 | 0.756 | 0.00527 | 0.193 | 1.28 | -0.0963 | 0.661 | -0.807 | 2.31 |
| GCGAGTGGGGCATCAGCAGGTTACCATAACTTAA | -0.42 | -0.14 | -0.135 | 1.15 | 0.239 | 1.15 | 0.528 | 0.575 | -0.218 | 0.332 | 3.22 | 2.59 | -0.589 | -0.427 | 0.496 | 0.25 | -0.251 | 0.531 | -0.613 | 0.812 |
| CGAACTAGGTCAGAACAGAACAGTGAAGGATGAT | 0.766 | 0.278 | -0.166 | 0.401 | -0.644 | 2.7 | 5.43 | 4.46 | 1.89 | 3.74 | 7.54 | 7.16 | 1.34 | 0.4 | 0.811 | -0.0344 | 0.00344 | 0.194 | -0.0462 | 2.8 |
| ATATGTAGGTTACATCCGGGTCATTCATGCTATG | 2.21 | 4.15 | 1.59 | 3.05 | 0.928 | 4.55 | 6.16 | 5.07 | 2.55 | 4.45 | 7.49 | 7.53 | 5.06 | 3.54 | 3.61 | 3.79 | 1.66 | 3.83 | 1.2 | 2.23 |
| GCTATTAGTTGATAGGGCAACCGAATGATTCTCG | 0.0649 | -0.305 | -0.0602 | -0.111 | -0.693 | 0.29 | 0.713 | 1.48 | 0.376 | 0.928 | 0.375 | 0.394 | -0.22 | -0.757 | 0.294 | -0.353 | -0.032 | 0.0949 | 0.352 | 0.561 |
| TCAAATAGGTAATACAGGTGAAAGTCGGCATCTA | 0.834 | 1.29 | 0.418 | 0.892 | 0.0118 | 2.04 | 1.14 | 2.72 | 4.16 | 3.5 | 3.6 | 2.94 | 1.25 | 1.14 | 0.815 | 0.771 | 0.46 | 0.82 | 1.66 | 0.777 |
| TCGAGTAGGTTACGAATGGGGCATTCAGCTTTCT | 0.143 | 0.677 | -0.52 | 0.42 | -0.693 | 0.834 | 0.32 | 0.972 | 0.971 | 0.914 | 3.5 | 2.62 | -0.724 | -1.15 | -0.342 | -0.00987 | -0.855 | 0.446 | -0.789 | 0.855 |
| CAAACTAGGTCACGAAAGGTCAAAGACGAATGAC | 7.6 | 8.07 | 7.51 | 7.29 | 2.75 | 6.72 | 10.4 | 8.57 | 8.01 | 8.93 | 8.52 | 9.24 | 4.91 | 4.77 | 6.85 | 7.05 | 2.93 | 7.89 | 4.46 | 5.69 |
| CGTCCAAGGTCAAAGGTCAGTGACGAGATGACGG | 8.29 | 6.97 | 3.55 | 6.4 | 2.01 | 7.03 | 10.8 | 9.11 | 8.03 | 9.31 | 4.07 | 5.8 | 1.24 | 0.0683 | 6.48 | 7.17 | 2.08 | 8.72 | 2.59 | 5.86 |
| CGAACTAGGTCAGAACAGGACAGTCAAGGATGAT | 1.77 | 1.06 | 0.173 | 0.627 | -0.362 | 3.31 | 5.24 | 4.41 | 1.74 | 3.31 | 7.24 | 7.46 | 1.4 | 0.732 | 0.7 | 1.08 | 0.108 | 1.05 | 0.263 | 3.08 |
